Nrf2 inh = Nrf2 pathway inhibition. 360,000 compounds, 2.1% hits. A549 ARE-Fluc reporter, luciferase luminescence, 18-24 h. Potency, µM (doses to about 46 µM), hits mostly inhibitors; also: nearly all actives have a fitted effect of over 60% in size
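Nrf2 activity is the BugLite luminescence, read 15 min after reagent at room temperature, following CellTiter-Fluor cytotoxicity readout (30 min, 37C). Compound titrations were applied for 18-24 h to 5000 A549 ARE_Fluc cells/well in 5% FBS OPTI-MEM.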
A549 viability = A549 cytotoxicity, counter-screen for Nrf2 inhibitors. A549 ARE-Fluc cells, CellTiter-Fluor viability, 18-24 h. AID 504648. 390,000 compounds, 0.16% hits. Potency, µM (doses to about 46 µM), usual class: inhibitors
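A549 ARE-Fluc cells in 5% FBS OPTI-MEM, 5000 cells/well, rested 2 h then exposed to compounds in concentration-response for 18-24 h at 37 °C. Viability by CellTiter-Fluor fluorescence (Ex 405/Em 525) after 30 min; luciferase luminescence (BugLite, 15 min, RT) read afterwards.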
ELG1 DNA repair = ELG1-dependent DNA repair inhibition; HEK293T ELG1-luciferase reporter, luminescence, 16 h; DNA damage induced by 5-fluorouridine; 330,000 compounds, 2.3% hits; Potency, µM (series often up to 46.1 µM), most hits filed as inhibitors; also: nearly all actives have a fitted effect of over 55% in size
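Cells (2,000 per well) received 5-fluorouridine plus test compound or DMSO and were incubated 16 hr at 37 °C, 5% CO2. Luciferase activity was read by luminescence 30 min after ONE-Glo addition; signal suppression marked inhibition of damage-induced ELG1 function.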
Nrf2 activator = Nrf2 pathway activation; 410,000 compounds, 0.31% hits; Potency, µM (titrated, usually from 46.1 µM), actives largely listed as activators; AREc32 ARE-luciferase reporter (MCF7-derived line), luminescence, 24 h; also: nearly all actives have a fitted effect of over 65% in size
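AREc32 cells carrying an ARE-driven firefly luciferase, 1000 cells/well in OPTI-MEM with 5% FBS, dosed after overnight attachment and incubated 24 hr at 37 deg C. Steady-Glo luminescence read after 30 min at RT.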
Large screens that a line does not name were inactive. Rows were chosen to be rich in hits. Some 3.7% of all compounds tested hit in one or more screens of this group. Calls follow the shape of the dose curve; as a rule, active = well fitted curve in the direction sought with a large enough effect; inconclusive = small, poorly fitted or top-dose-only effect, or another doubt; inactive = no such curve, though single readings can be large; an effect the other way counts as inactive or inconclusive.

CCC(=NCCO)c1c(O)n(C2CCCCC2)c(=O)[nH]c1=O	ELG1 DNA repair inconclusive
C=CCn1c(O)c(C(C)=NCc2ccc3c(c2)OCO3)c(=O)[nH]c1=O	Nrf2 inh 21µM, ELG1 DNA repair inconclusive
CN1CCc2nc3sc(C#N)c(N)c3c(-c3cccs3)c2C1	Nrf2 inh inconclusive
C=CC[C@@H](CC(=O)N(CCO)Cc1ccccc1)C(=O)NC[C@H](OC(=O)[C@@H](CC=C)CC(=O)OC(C)(C)C)c1ccccc1	Nrf2 inh inconclusive, ELG1 DNA repair 21µM
O=c1oc2cccnc2n1CCS(=O)(=O)c1ccc(F)cc1	Nrf2 activator inconclusive
COC(=O)C1=C(c2ccccc2OCc2ccccc2)C[C@@H]2CC[C@H]1N2C(=O)NCCc1ccc(F)cc1	Nrf2 inh inconclusive, A549 viability inconclusive, ELG1 DNA repair 21µM
COC(=O)C1=C(c2ccc(F)cc2OCc2ccccc2)C[C@@H]2CC[C@H]1N2C(=O)NCc1ccc(C(F)(F)F)cc1	Nrf2 inh 18µM, ELG1 DNA repair inconclusive
CCCC12CN3CC(C)(CN(C1)C3c1ccccn1)C2=O (configuration not stated)	none (no result: ELG1 DNA repair)
COC(=O)C1=C(c2ccccc2OCc2ccccc2)C[C@@H]2CC[C@H]1N2C(=O)NCc1ccccc1	Nrf2 inh inconclusive, ELG1 DNA repair inconclusive
COC1CCC(OC2CC(C3(C)CCC4(CC(O)C(C)C(C(C)/C=C(\C)C(=O)C(C)CC(C)C(=O)O)O4)O3)OC3(OC(C4OC(O)(CO)C(C)CC4C)CC3C)C2C)OC1C (configuration not stated)	Nrf2 inh 0.41µM, A549 viability 0.65µM (no result: ELG1 DNA repair)
N#CCCN(C(=O)COC(=O)c1ccc2c(c1)NC(=O)CS2)c1ccc2c(c1)OCCO2	ELG1 DNA repair inconclusive
CC/C(=N\Nc1cccc2ccccc12)c1c(O)[nH]c(=O)[nH]c1=O	ELG1 DNA repair inconclusive
O=C(CSC1c2ccccc2-c2ccccc21)N/N=C/c1ccc(C(=O)O)cc1	none
CN1C2CCC1/C(=C/c1ccccn1)C(=O)/C2=C\c1ccccn1	Nrf2 inh 5.8µM, A549 viability 7.3µM, ELG1 DNA repair 1.8µM
O=C1Nc2ccccc2/C1=C/c1cnc[nH]1	Nrf2 inh 7.3µM
CCC(=NCc1ccc2c(c1)OCO2)c1c(O)n(C2CCCCC2)c(=O)[nH]c1=O	Nrf2 inh 12µM, ELG1 DNA repair 21µM (no result: A549 viability)
Cc1c(N)cccc1N	ELG1 DNA repair inconclusive
COC(=O)C1=C(c2ccc(F)cc2OCc2ccccc2)C[C@@H]2CC[C@H]1N2C(=O)NCc1ccccc1	Nrf2 inh 16µM, A549 viability inconclusive, ELG1 DNA repair inconclusive
COc1ccc(C2/C=C\CN(C(=O)Oc3ccc(C(F)(F)F)cc3)CC(=O)N2Cc2ccc(F)cc2)cc1 (configuration not stated)	Nrf2 inh inconclusive, A549 viability inconclusive
CC(C)c1ccc(NC(=O)Cn2c(=O)oc3cc(S(=O)(=O)N4CCCC4)ccc32)cc1	Nrf2 inh 21µM (no result: ELG1 DNA repair)
COC(=O)C1=C(c2ccc(F)cc2OCc2ccccc2)C[C@@H]2CC[C@H]1N2C(=O)NCc1ccc2c(c1)OCO2	Nrf2 inh 18µM, ELG1 DNA repair inconclusive
COc1cc(OC)c(/C=C2\C(=O)Nc3ccccc32)c(OC)c1	Nrf2 inh inconclusive, ELG1 DNA repair inconclusive
Cc1nnc(NC(=O)c2cccn(Cc3cccc([N+](=O)[O-])c3)c2=O)s1	none (no result: Nrf2 inh, ELG1 DNA repair)
Cc1onc(-c2ccccc2Cl)c1C(=O)OCC(=O)c1ccc2c(c1)OCCO2	Nrf2 inh inconclusive, ELG1 DNA repair 13µM
NC(=O)Nc1ccc(C(=O)OCC(=O)Nc2ccc(Cl)cc2C(=O)c2ccccc2)cc1	ELG1 DNA repair 21µM
C[C@H](CO)N1C[C@H](C)[C@@H](CN(C)C(=O)Nc2ccccc2)Oc2c(NS(=O)(=O)c3ccc(F)cc3)cccc2C1=O	ELG1 DNA repair inconclusive
COC(=O)C[C@]1(C(=O)OC)CN(C#N)N(c2ccc(Cl)cc2)C12c1ccccc1-c1ccccc12	Nrf2 inh inconclusive, A549 viability inconclusive, ELG1 DNA repair 26µM
C#C[C@]1(O)CCC2C3CCC4=C/C(=N/OCC(=O)NC(C)C(=O)NC(CCSC)C(=O)O)CC[C@]4(C)C3CC[C@@]21C (some centres not stated)	ELG1 DNA repair 8.2µM
COC(=O)C1=C(c2ccc(F)cc2OCc2ccccc2)C[C@@H]2CC[C@H]1N2C(=O)NCc1ccccc1OC	Nrf2 inh inconclusive, ELG1 DNA repair inconclusive
NC(=O)c1sc2nc3c(c(-c4cccs4)c2c1N)CCCC3	ELG1 DNA repair 2.3µM (no result: Nrf2 inh, A549 viability, Nrf2 activator)
COC(=O)C1=C(c2ccccc2OCc2ccccc2)C[C@@H]2CC[C@H]1N2C(=O)NCc1cccc(C(F)(F)F)c1	Nrf2 inh 16µM, ELG1 DNA repair inconclusive
COC(=O)C1=C(c2ccc(F)cc2OCc2ccccc2)C[C@@H]2CC[C@H]1N2C(=O)NCCO	none
CC1CC(C)CC(C)C(O)C(C#N)=CC=CCC(C2CCCC2C(=O)O)OC(=O)CC(O)C(C)C1 (configuration not stated)	Nrf2 inh 0.52µM, A549 viability 2.3µM (no result: ELG1 DNA repair)
COc1ccc(OC)c(CCNCc2c(C(=O)O)c(C)n(Cc3ccc(F)cc3Cl)c2C)c1	none (no result: ELG1 DNA repair)
O=C(CSC1c2ccccc2-c2ccccc21)N/N=C/c1ccccc1O	Nrf2 inh 5.2µM, A549 viability 21µM, ELG1 DNA repair 3.7µM
CC(=O)Nc1ccccc1C(=O)OCC(=O)c1ccc2c(c1)OCCO2	ELG1 DNA repair inconclusive
COc1ccc(OC)c(C(Nc2ccccc2)P(=O)(OC(C)C)OC(C)C)c1 (configuration not stated)	ELG1 DNA repair inconclusive
COc1cccc2c1cc([N+](=O)[O-])c1c(C(=O)O)cc3c(c12)OCO3	Nrf2 inh 12µM, A549 viability inconclusive (no result: ELG1 DNA repair)
COc1ccc(CNC(=O)Cn2c(=O)oc3cc(S(=O)(=O)N4CCCC4)ccc32)cc1	Nrf2 inh inconclusive
COc1cccc(-c2cc(C(=O)Nc3cnn(Cc4ccc(Cl)cc4Cl)c3)no2)c1	Nrf2 inh inconclusive (no result: ELG1 DNA repair)
COc1ccc2c(c1)/C(=C/c1cnc[nH]1)C(=O)N2	Nrf2 inh 18µM, A549 viability inconclusive, ELG1 DNA repair inconclusive
Cc1ccc(-n2c(/C=C/c3ccc(Br)s3)nc3ccccc3c2=O)cc1C	none (no result: Nrf2 inh, ELG1 DNA repair)
COC(=O)C1=C(c2ccc(F)cc2OCc2ccccc2)C[C@@H]2CC[C@H]1N2C(=O)NCc1cccc(F)c1	Nrf2 inh inconclusive, ELG1 DNA repair inconclusive
COC(=O)C1=C(c2ccccc2OCc2ccccc2)C[C@@H]2CC[C@H]1N2C(=O)NCc1ccc(Br)cc1	Nrf2 inh 21µM
Cc1nn(-c2nccs2)c2c1C(=O)CC(C)(C)C2Br (configuration not stated)	Nrf2 inh inconclusive (no result: ELG1 DNA repair)
CC/C(=N\Nc1ccccc1)c1c(O)[nH]c(=O)[nH]c1=O	ELG1 DNA repair 4.1µM
COC(=O)C1=C(c2ccccc2OCc2ccccc2)C[C@@H]2CC[C@H]1N2C(=O)NCc1ccc(C(F)(F)F)cc1	Nrf2 inh 16µM

Screening results (PubChem)
